Experimental findings from PubChem BioAssay are described below.

The structures appear in SMILES notation.

The assay can be described thus: blood-stage malaria parasite viability loss – strain 3D7, DAPI fluorescence, 100 nL, primary screen (AID 1184).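 Also: parasites grown inside human red blood cells in medium with human serum.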 The following applies: P. falciparum 3D7 growth, 3 d, higher = more signal.
Turning to `CC(C)CCN1CCc2nc(COc3ccccc3)c3c(c2C1)CO[C@@H](C)C3`, the z-score amounted to 0.329.

Compound `CO[C@H]1COC(=O)[C@H](C)NC(=O)CC=C[C@@H](C)[C@H](OC)COC(=O)[C@@H](OCc2ccccc2)C=C[C@@H]1C` registered a z-score of 0.112.

In the case of `O=C1CCCC=C1C(CCc1ccccc1)OC(=O)c1ccc(Br)cc1` (configuration not stated), the z-score was -0.108. On to `CC(CCN1CCc2nc(-c3ccccc3)c(-c3ccccc3)cc2C1)=NOC[C@@H](O)[C@H]1O[C@@H]2OC(C)(C)O[C@@H]2[C@H]1O`, for which the z-score worked out at 0.688. The same measure for `O=C1[C@H]2[C@H]3[C@H](O)[C@H](O)CC(=NOCc4ccccc4)[C@@H]3CC[C@H]2C(=O)N1Cc1ccc2c(c1)OCO2`: -0.364; for `COc1cccc([C@H]2Oc3ccc(OC)cc3C(=NO[C@@H](C)c3cn([C@H](CO)Cc4ccccc4)nn3)[C@@H]2O)c1`: -0.868. The compound `COC(=O)[C@H](C)NC(=O)CCC1CC(OC(=O)NCc2ccc3c(c2)OCO3)CC2(CCCC(COC(=O)NCC3CCCCC3)O2)O1` (some centres not stated) displayed a z-score of -1.87. `CC(C)(C)N1C(=O)[C@H]2[C@H]3[C@H](O)[C@H](O)CC(=NOCc4ccccc4)[C@H]3CC[C@H]2C1=O` yielded a z-score of 0.195. Consider `CC(CCN1CCCCc2nc(C)c(C)cc21)=NOC[C@@H](C)[C@H](OCc1ccccc1)C(C)C`, for which the z-score came out at 0.318. `Cc1cc2c(nc1C)CCCCN2CC(C)ON=C[C@@H](C)[C@H](OCc1ccccc1)C(C)C` (some centres not stated) came in with a z-score of -0.109.

In turn, `CCc1cc2c(nc1CC)CCN(CCC(C)=NO[C@H](C)c1cn([C@@H]3COC[C@H]3O)nn1)C2` returned a z-score of 0.653. Under `C#CCCCON=C1C[C@@H](O)[C@@H](O)[C@@H]2[C@@H]3C(=O)N(c4ccc(F)cc4F)C(=O)[C@@H]3CC[C@@H]12` stands -0.217.
